aSyn UTR act: Activators via SNCA 5'UTR binding, MLPCN; alpha-synuclein 5'UTR reporter, activators screen; activity score, % (tested at 7.5 µM), hits read low; actives 7.1% (n = 300,000); in the data active = activity score below about -60%
The depositor's hits bear a star. These entries were drawn from the full list.

SMILES	aSyn UTR act
Clc1ccccc1-c1nnc(-c2cccnc2)o1	-139.3*
COc1ccc(OCCN2C(=O)c3cccc(N)c3C2=O)cc1	-97.7*
Cc1cc(N2CCOCC2)nc2ccc(Cl)cc12	-111.0*
Cc1c(-c2nc(N)nc(Nc3ccccc3F)n2)oc2ccccc12	-178.3*
OCCNc1c2ccccc2nc2c(F)c(F)c(F)c(F)c12	-83.6*
CN(C)c1ccc(NC(=O)Nc2cccc3ccccc23)cc1	-76.7*
CCn1ncc(NC(=S)Nc2ccc3c(c2)OCO3)c1C(N)=O	-180.4*
Cc1ccc(NC(=O)c2ccc(F)cc2F)cc1	-195.0*
CC(C)(C)C(=O)N1CCN(c2nc3ccccc3s2)CC1	-118.9*
N=C1S/C(=C\c2cn[nH]c2-c2ccc(F)cc2)C(=O)N1c1ccccc1F	-108.2*
FC(F)(F)c1cc(-c2ccccn2)nc2cc(-c3ccccc3)nn12	-77.6*
Cc1ccc(NC(=O)CNCc2cccs2)c(Br)c1	-119.2*
CCN1CCN(c2cc(C)c3cc(NC(=O)c4cc(OC)cc(OC)c4)ccc3n2)CC1	-97.8*
Cc1c(NC(=O)c2cc(C3CC3)on2)c(=O)n(-c2ccccc2)n1C	-61.7*
O=C(Nc1ccc2oc(=O)ccc2c1)c1ccc(-c2cccc([N+](=O)[O-])c2)o1	91.5
Cc1ccc(NCc2nc3ccccc3n2C)cc1C	-113.0*
CCn1c(COc2ccc(OC)cc2)nc2ccccc21	-94.4*
Clc1cccc(Nc2ncnc3c2cnn3-c2ccccc2)c1	-86.3*
O=C(N/N=C/c1ccccc1O)c1cccc(C(F)(F)F)c1	82.4
Cc1ccc(C(=O)Nc2cccc(C(=O)N3CCOCC3)c2)cc1	-89.1*
CCCCC(=O)Nc1cccc(-c2cn3ccsc3n2)c1	-78.3*
CC1(C)Cc2c(sc(NC(=O)COc3ccc(Cl)cc3Cl)c2C(N)=O)C(C)(C)N1	62.1
CCC(=O)CCC(=O)c1ccc2ccccc2c1	-92.2*
CC1CCN(c2nc3ccc(C(=O)NCCCN4CCCCC4C)cc3s2)CC1 (stereo not drawn)	-277.4*
COc1ccccc1Oc1ncnc2c1cnn2-c1ccccc1	-115.4*
SMILES	aSyn UTR act
CCC(C)(C)c1ccc(Oc2ccc(N)cc2)cc1	126.9
O=C(NC(=O)c1ccc(F)cc1F)Nc1ccc(Cl)cc1	-158.7*
CCOc1ccccc1C(=O)Nc1c[nH]c(=O)[nH]c1=O	61.6
Cc1cc(C(=O)NNC(=S)NC(=O)/C=C/c2ccccc2Cl)n[nH]1	-94.2*
O=C(NCCC1=CCCCC1)c1coc(=O)c(Br)c1	-65.4*
Cc1cnc(NC(=O)/C=C/c2ccc(Br)o2)s1	-105.6*
CC(C)(C)c1ccc(NC(=O)Nc2ccc(F)cc2)cc1	-245.3*
Cc1cccc(NC(=O)CSc2nccn2Cc2ccco2)c1C	-80.5*
CCOC(=O)/C(=C\c1cccnc1)C(=O)c1cc(C(C)=O)c(Nc2ccccc2)s1	82.9
COc1cccc(NC(=O)N2CCCCCC2)c1	-88.1*
CCC(C)NC(=O)c1cc(-c2ccc3c(c2)OCO3)on1 (stereo not drawn)	-141.3*
COc1cccc(NC(=O)Nc2ccccc2SC)c1	-71.6*
COC(=O)Cc1nc(NC(=O)c2cccs2)sc1C	-81.6*
O=c1c2c3c(sc2ncn1/N=C/c1ccc([N+](=O)[O-])o1)CCCC3	-89.4*
CC(C)C1N=C(c2ccc3c(c2)OCO3)CC(c2ccccc2O)N1 (stereo not drawn)	-299.7*
O=C(Nc1ccc2c(c1)OCO2)Nc1ccc(Cl)cc1Cl	-111.6*
O=C(Nc1ccccc1F)c1cc(Cl)sc1Cl	-62.5*
OCc1cc(Br)ccc1OCc1nc2ccccc2s1	-70.3*
O=C(Nc1ccc(NC(=O)c2ccco2)nc1)c1cccnc1	-75.3*
O=C(Cc1n[nH]c(=O)c2ccccc12)OCC(=O)c1ccc2c(c1)OCCO2	80.4
Cc1ccccc1C(=O)O/N=C/c1c(N2CCOCC2)n(C)c2ccccc12	86.5
CC(=O)Nc1ccc(N/C=C/C(=O)c2ccco2)cc1	-323.0*
C/C(=N\Nc1ccc(C(=O)O)cc1)c1ccc(S(=O)(=O)NCc2ccco2)cc1	-75.2*
Cc1ccc(C(=O)NCCOc2cccc(C)c2)cc1	-110.7*
COc1ccc2c(c1)Cc1sc(NC(C)=O)nc1-2	-169.1*
SMILES	aSyn UTR act
CCCOc1ccc(-c2nc(N3CCN(C)CC3)c3ccccc3n2)cc1	-134.9*
Cc1nn(-c2ccc(Br)cc2)c(=O)c2ccccc12	-113.5*
Cc1cccc(CS(=O)(=O)c2ncc(Cl)c(C(=O)NCc3ccccc3)n2)c1	63.8
COc1ccccc1OCCCCOc1ccccc1F	-70.5*
COc1ccc(OCCSc2ncnc3nc[nH]c23)cc1	-81.2*
CCN(C(=O)COC(=O)c1cc(-c2ccc3cc(OC)ccc3c2)nc2ccccc12)C1CCS(=O)(=O)C1 (stereo not drawn)	67.5
O=C(NC1=NCCS1)c1ccc(C(F)(F)F)cc1	-122.5*
CCc1nnc(NC(=O)C23CC4CC(CC(C4)C2)C3)s1	-252.9*
CC(C)(C)c1csc(NC(=O)c2ccc3nccnc3c2)n1	-178.2*
CCCCCN1C(=O)/C(=C/c2c(N3CCc4ccccc4C3)nc3ccccn3c2=O)SC1=S	-93.8*
CC(C)C(=O)Nc1ccc(NC(=O)c2cccc(F)c2)cn1	-147.6*
O=C(NCC1CCCN(C(=O)c2cscn2)C1)c1ccccc1Cl (stereo not drawn)	-78.2*
NS(=O)(=O)c1cccc(NC(=O)c2cc3ccccc3o2)c1	-71.3*
O=C(Nc1ccc(NC(=O)C2CC2)nc1)c1cccs1	-95.7*
COc1ccc(N=C(N)SCc2ccccn2)cc1	-79.3*
Cc1ccc(NC(=O)CNC(=O)c2ccco2)cc1	-120.0*
COc1cccc(Oc2ccc(C(F)(F)F)cc2N)c1	-104.2*
CCc1ccc(Nc2ncc3c(n2)CC(C)CC3=O)cc1 (stereo not drawn)	-134.7*
Cc1ccc(NC(=O)OCCNC(=O)OC(C)C)cc1	-72.8*
O=C(NC1CCCc2ccccc21)c1n[nH]c(=O)c2ccccc12 (stereo not drawn)	87.5
Cc1nnc(SCc2ccc(F)cc2)s1	-69.0*
Cc1ccsc1/C=N/Nc1ncnc2nc[nH]c12	-90.3*
O=C(Cc1ccc(Cl)cc1)c1ccc(O)cc1	-151.4*
O=C(NC(Nc1ncc(S(=O)(=O)c2ccc([N+](=O)[O-])cc2)s1)(C(F)(F)F)C(F)(F)F)c1ccc(Cl)cc1	72.8
CCn1c2ccccc2c2cc(NC(=O)N3CCOCC3)ccc21	-83.9*
SMILES	aSyn UTR act
O=C(CN1CCCCC1)Nc1scc2c1c(=O)oc1ccccc12	-134.3*
Fc1cccc(NC(=S)NCCc2ccccc2)c1	-71.1*
C/C(=N\NC(=O)c1c[nH]c2ccccc12)c1ccco1	-173.8*
Cc1cccc(Nc2ncc3c(n2)CC(C)CC3=O)c1 (stereo not drawn)	-127.4*
COCCNc1nnc(SC(C)C(=O)Nc2ccc(-c3nc4ccc(C)cc4s3)cc2)s1 (stereo not drawn)	-78.9*
O=C(NCCSc1ccccn1)c1ccc(Cl)cc1Cl	-92.5*
Cc1cccc(OCC(=O)Nc2sc3c(c2C#N)CCC3)c1	-99.5*
O=C(NCCCO)c1cc2c(cn1)[nH]c1ccccc12	-103.6*
N#Cc1cccc(NC(=O)CSc2ccc3c4c(cccc24)C(=O)c2ccccc2-3)c1	-154.4*
O=C(Nc1ccc(Cl)cn1)c1ccc(Oc2ccccc2)cc1	-142.5*
CCOc1ccc(NC(=O)c2ccccc2OCC(=O)c2ccccc2)cc1	-83.3*
O=C(Nc1ccc(Cl)cc1Cl)c1ccc(Br)o1	-123.6*
CC(=O)c1sc(NC(=O)c2cccs2)nc1C	-98.5*

Source: PubChem (Broad Institute)
